RecA splice inh – blocks M. tuberculosis RecA intein splicing; P9WHJ3; cell-free RecA intein splicing, fluorescence; inhibition, % (test concentration not listed); 290,000 tested, 0.75% active; AID 2221; in the data active means inhibition above about 30%;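 further: 0% = vehicle wells and 100% = reference inhibitor control wells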
VHR inh abs – DUSP3 (human) phosphatase inhibition; P51452; recombinant VHR phosphatase, pNPP absorbance; inhibition, % at 13.3 µM; 290,000 tested, 0.52% active; AID 1654; in the data active means inhibition above about 50%
CCHFV vOTU inh – CCHFV vOTU protease inhibition; Pep-AMC fluorescence; inhibition, % at 11.5 µM; 370,000 tested, 0.55% active; AID 651958; further: 0% = vehicle wells with enzyme and 100% = no enzyme wells
FBA Mtb inh – inhibits M. tuberculosis FBA enzyme; P9WQA3; purified M. tuberculosis FBA, fluorescence read-out; inhibition, % at 1 µM; 360,000 tested, 2.3% active; AID 588726; in the data active means inhibition above about 27%;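 further: 0% = vehicle and 100% = reference inhibitor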
Target sequence (P9WQA3 whole entry, looked up): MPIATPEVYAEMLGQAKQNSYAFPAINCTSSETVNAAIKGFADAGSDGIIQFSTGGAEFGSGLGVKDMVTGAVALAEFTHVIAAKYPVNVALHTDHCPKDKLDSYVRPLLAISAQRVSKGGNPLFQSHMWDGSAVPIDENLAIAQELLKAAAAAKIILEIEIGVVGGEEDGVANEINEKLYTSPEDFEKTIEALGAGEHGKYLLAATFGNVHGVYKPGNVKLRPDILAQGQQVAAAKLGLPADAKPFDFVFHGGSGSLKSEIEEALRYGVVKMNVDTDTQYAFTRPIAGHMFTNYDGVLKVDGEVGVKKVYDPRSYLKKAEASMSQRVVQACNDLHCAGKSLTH
SARS 3CLpro inh – SARS-CoV 3CLpro protease inhibition; P0C6X7; recombinant SARS-CoV 3CLpro, quenched FRET peptide cleavage; inhibition, % at 6 µM; 290,000 tested, 0.14% active; in the data active means inhibition above about 12%
GDH-TPI counter-1 – GDH-TPI coupled enzyme inhibition counter-screen; GDH-TPI coupled enzyme counterscreen, NADH absorbance; inhibition, % at 4.8 µM; 360,000 tested, 1.2% active;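 further: 0% = DMSO wells and 100% = wells lacking the enzyme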
Mtb FBA inh conf – confirmation of M. tuberculosis fructose-bisphosphate aldolase inhibitors; purified M. tuberculosis FBA, fluorescence read-out; 5,600 tested, 78% active; shares compounds with FBA Mtb inh; AID 651616; inhibition, % at 1 µM; in the data active means inhibition above about 27%;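 further: 0% = vehicle wells and 100% = reference inhibitor wells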
GDH-TPI counter-2 – GDH-TPI inhibition counter-screen for FBA inhibitors | shares compounds with FBA Mtb inh | GDH-TPI coupled enzyme counterscreen, fluorescence | inhibition, % at 1 µM | 5,600 tested, 81% active; in the data active means inhibition above about 10%
* marks the source's active call; other numbers are inactive results; nt = no result shown; + = active, no number. An excerpt weighted towards active compounds, which were near 4.7% of everything screened. Unless noted, no stated cut-off is given here; in the data, active means inhibition above about 30%; inactive means the rest.

SMILES	RecA splice inh	VHR inh abs	CCHFV vOTU inh	FBA Mtb inh	SARS 3CLpro inh	GDH-TPI counter-1	Mtb FBA inh conf	GDH-TPI counter-2
COc1ccc2oc(=Nc3cccc(F)c3)c(C(N)=O)cc2c1	-2	4	-13	39*	-2	2	7	-4
Cc1cc(=O)oc2cc(NC(=S)NNC(=O)c3c(Cl)cnn3C)ccc12	-6	-7	-71	83*	4	35*	43*	28*
O=C1CCCC2=C1C1(CCCC1)N=C(Nc1nc3cc(-c4ccccc4)ccc3o1)N2	nt	nt	-1	1	nt	5	nt	nt
COC(=O)C1C(O)=C(C=Nc2cccc3ccccc23)C(=O)CC1(C)C (configuration not stated)	-2	8	-5	32*	1	5	131*	93*
COc1ccc(-c2cc(=O)c3cc(OC)ccc3o2)cc1	1	13	-7	26	3	5	nt	nt
OCC(O)[C@@H](O[C@H]1O[C@H](CO)[C@@H](O)[C@H](O)[C@H]1O)[C@H](O)[C@@H](O)CO (some centres not stated)	-3	nt	1	-1	nt	-9	nt	nt
COc1cccc(CNc2nc3cc(-c4ccsc4)sc3c(=O)n2C)c1OC	nt	nt	7	1	nt	12	nt	nt
Cc1ccc(CNC(=O)c2ccccc2N)cc1	0	29	-29	60*	-1	-10	80*	60*
O=C(NC1CCCC1)C1(C(=O)C2CC2)CC(c2ccccc2C(F)(F)F)=NO1 (configuration not stated)	nt	nt	10	nt	nt	nt	nt	nt
CCOCCCNC(=S)NCCNc1nc2c(C)cccc2cc1C#N	-12	-16	nt	57*	-5	13	33*	29*
COc1ccc(OC)c(C=NNC(=O)NN=Cc2cc(OC)ccc2OC)c1	nt	nt	-22	11	nt	27	nt	nt
O=C(NCc1cccnc1)C1CC(c2ccccc2Cl)=NO1 (configuration not stated)	-2	-23	-13	1	8	4	nt	nt
Cc1cc(C)n2c(SCC(=O)Nc3cccc(S(N)(=O)=O)c3)nnc2n1	nt	nt	10	-1	nt	10	nt	nt
CN(C)c1ccc(/C=C/c2ccc3ccccc3[n+]2C)cc1	0	33	4	-20	-6	-1	nt	nt
COC(=O)C1(C)Nc2ccccc2C(=O)N1c1ccccc1C (configuration not stated)	1	41	-38	52*	-1	16	102*	71*
CCOC(=O)c1c(C)n(C)c2cc([N+](=O)[O-])c(O)c([N+](=O)[O-])c12	-4	25	14	4	-4	-5	nt	nt
COC(=O)[C@]12C[C@H](CC(=O)NCc3cccc(C(F)(F)F)c3)C(=O)N(CCc3ccc(OC)c(OC)c3)C1=C[C@H](C(C)C)O[C@@H]2C1CC1	nt	nt	25	nt	nt	nt	nt	nt
Cc1c(C)c2ccc(OCC(=O)NC(Cc3ccc(Cl)cc3)C(=O)O)cc2oc1=O (configuration not stated)	1	16	-34	96*	-5	7	116*	79*
Nc1c(C(=O)NCC2CCCO2)c2nc3ccccc3nc2n1Cc1ccco1 (configuration not stated)	-265	9	-161	86*	9	2	-3	-7
CC1CCN(S(=O)(=O)c2cn(CC(=O)Nc3cccc(C#N)c3)cn2)CC1	-2	18	4	39*	-2	17	80*	65*
CCN(CC)CCCNC(=O)c1cn(CC(C)C)c(=O)c2c1c1ccccc1n2C	-1	24	-13	35*	-6	7	105*	95*
Nc1c(Cl)cc(Cl)cc1C(=O)OCC(=O)NC1CC1	-2	-8	-106	84*	2	10	8	0
CN(C)c1ccc(-c2ccnc3c2CC(C)(C(=O)Nc2ccc(Cl)c(C(F)(F)F)c2)O3)cc1 (configuration not stated)	nt	nt	28	84*	nt	25	54*	40*
COC(=O)Cn1cnc2c(NC(=O)c3ccccc3)ncnc21	nt	nt	-5	nt	nt	nt	nt	nt
Cc1ccc(-c2cc3nc(-c4ccccc4)cc(NCCCO)n3n2)cc1	nt	nt	-41	83*	nt	12	72*	54*
C=CCn1c(-c2ccccc2)nc(=S)c2c1CCCC2	2	-18	-10	4	1	-5	nt	nt
COc1ccc(-c2coc3c(C(=O)NCc4ccco4)cccc23)c(C)c1	nt	nt	0	-1	nt	0	nt	nt

Compound activity as filed in PubChem BioAssay.
